Molecules are shown by their SMILES. The campaign covered roughly 410,000 compounds. About 5,100 (1.2%) were called active. A call without a number means that no potency is given here. Another 8% or so got no clear call; they are omitted. The sample holds actives, similar compounds and a random draw of the others, so the mix is not that of the screen. A number with no mark means an inactive call. The call rests on the fitted dose curve; tested in HEK293T cells.
Potency means the concentration at half of the fitted maximal effect.

A short description of this test: High Throughput Screening for Foot and Mouth Disease Virus Antivirals. Further: nearly all actives have a fitted effect of over 45% in size. Conditions: FMDV antiviral cell-based qHTS; series mostly up to 57.9 µM. For orientation: qHTS replaces the single test concentration by a dilution series.
Turning to `CCCOc1cccc(C(=O)Nc2cccc(NC(=O)c3ccc(C(C)(C)C)cc3)c2)c1`, the Potency result was “inactive”.
As to `CC(=O)N1CCC2(CC1)CCN(c1ccncc1)CC2`, the Potency entry was “inactive”.
Turning to `Cc1ccc2nc(COc3ccc(NC(=O)COc4ccccc4F)cc3)cc(=O)n2c1`, the Potency result was “inactive”.
Take `COc1ccc(C2=Nc3cc(C)ccc3OC2)cc1`: the Potency is 14.1 µM (active).
Same read-out and setting: then `COc1ccc(CNc2ncnc3ccc(-c4cccnc4)cc23)c(OC)c1`, with “inactive”.
Regarding `CCN(CC(=O)NCCc1ccccc1)S(=O)(=O)c1ccc(C)cc1`, the Potency result was “inactive”.
`COc1ccc(CCNC(=O)COC(=O)C2CCCCC2)cc1`: the Potency result is “inactive”.
In the case of `FC(F)(F)c1ccccc1-c1cc(NCc2ccccc2)ncn1`, the Potency result is “inactive”.
`CC(=O)c1c(C)[nH]c(C(=O)OCC(=O)Nc2sc3c(c2C#N)CCCC3)c1C`: the Potency was 17.8 µM (active).
Still for that read-out and setting: the value for `CC(C)=CC1C(C(=O)O)C1(C)C` (stereo not given) was “inactive”.
For the molecule `CCCCCCCC/C=C\CCCCCCCC(=O)OC[C@H](CO)OC(C)=O`, the activity change, negative = inhibition is -19.7% [at 6.7 µM].
Take `Cc1ccc(C(NC(=O)C2CCN(CCOc3ccc(Cl)cc3Cl)CC2)c2ccccn2)cc1` (stereo not given): the Potency entry was “inactive”.
Still for that read-out and setting: then `CCOc1ccccc1C(=O)NCC(c1ccc(N(C)C)cc1)N1CCCC1` (stereo not given), with “inactive”; and `CCN(CC)CCCC(C)Nc1ccnc2cc(Cl)ccc12` (stereo not given), with “inactive”; and `Cc1cccc(NC(=O)CSc2nc3c([nH]c4ccccc43)c(=O)n2-c2cc(C)cc(C)c2)c1`, with “inactive”.
On to `CC1(C)CC(N2CCN(C(c3ccccc3)c3ccccc3)CC2)=CC(=[N+]2CCCCC2)C1`, for which the Potency was 2.82 µM (active).
Still for that read-out and setting: then `N#CCCN(C(=O)COC(=O)c1ccc2c(c1)OCCO2)c1ccccc1`, with “inactive”; and `COc1cc(=O)n2c(c1C(=O)N(C)Cc1nccs1)CCN(Cc1ccc(Cl)cc1)CC2`, with “inactive”; and `CCc1ccc(-n2c(SCc3cc(=O)n4cc(Br)ccc4n3)nc3[nH]ncc3c2=O)cc1`, with 31.6 µM (active).
Take `CCOCCn1ccc2c(OCC(=O)NCc3ccc(C)cc3)cccc2c1=O`: the Potency result is “inactive”.
On the same count and under the same terms, then `Cc1cccc(N2CCN(C(=O)c3oc(=O)c4ccccc4c3-c3ccccc3)CC2)c1C`, with “inactive”; and `CCCn1c(=N)n(CC(O)COc2ccccc2OC)c2ccccc21` (stereo not given), with “inactive”; and `CCCS(=O)(=O)N1CCC(C(=O)NCCc2ccc(OC)c(OC)c2)CC1`, with “inactive”.
As for `COc1ccc(CNC(=O)c2cc3cccc(OC)c3oc2=O)cc1`, the Potency entry was “inactive”.
Take `CC1CC(C)CN(C/C=C/c2ccccc2[N+](=O)[O-])C1` (stereo not given): the Potency entry was “inactive”.
Take `COC(C[C@H](O)CC(=O)[C@@H](C)OCc1ccccc1)OC`: the Potency result is “inactive”.
Take `COC1[C@H](OC(N)=O)C(O)[C@H](Oc2ccc3c(O)c(NC(=O)c4ccc(O)c(CC=C(C)C)c4)c(=O)oc3c2C)OC1(C)C` (stereo not given in full): the Potency result is “inactive”.
As to `COc1ccc(C2=NS(=O)(=O)N(C)C(C(=O)NC(C)c3ccccc3)=C2)cc1` (stereo not given), the Potency entry is “inactive”.
As to `O=c1c(O)c(Br)ccc2c(Br)c(O)c(O)c(O)c12`, the Potency result was “inactive”.
On to `COc1ccc(C(C(=O)NC2CCCCC2)N(C(=O)CCl)c2ccccc2Cl)cc1` (stereo not given), for which the Potency result was “inactive”.
As to `O=C(CSc1ccccc1)Nc1cc(Cl)ccc1Oc1ccccc1`, the Potency result was “inactive”.
With `O=c1c2ccccc2nc2n1C(CSCc1cccc(C(F)(F)F)c1)CS2` (stereo not given), the Potency was 5.62 µM (active).
Still for that read-out and setting: the value for `Fc1ccc2[nH]c3c(N4CCN(Cc5ccc6c(c5)OCO6)CC4)ncnc3c2c1` was 6.31 µM (active); that for `CCNc1ncc2ncc(=O)n(CCc3ccccc3)c2n1` was “inactive”; that for `Cc1oc(-c2cccc(NC(=O)c3ccccc3)c2)nc1CNC(=O)c1cnc2ccccn2c1=O` was “inactive”.
For `O=C(c1ccccc1)c1ccc2nc(N3CCCCC3)c3nncn3c2c1`, the Potency is 10 µM (active).
On the same count and under the same terms, then `O=C(CSc1oc(-c2ccc(F)cc2)nc1S(=O)(=O)c1ccc(Br)cc1)NC1CCCCC1`, with “inactive”.
Take `COc1cccc(CNc2nc(NCc3ccccc3OC)nc3ccsc23)c1`: the Potency was 25.1 µM (active).
Turning to `O=C(c1cccc(Br)c1)N1CCN(Cc2cc(=O)n3nc(-c4ccccc4)sc3n2)CC1`, the Potency entry is “inactive”.
Still for that read-out and setting: the value for `CCN1CCc2nc3sc(C(=O)Nc4ccccc4OC(F)(F)F)c(N)c3cc2C1` was “inactive”; that for `O=C(c1cccc(F)c1)N1CCC2(CCCN(Cc3ccncc3)C2)CC1` was “inactive”; that for `COc1cc(/C=C/c2ccc(/C=C/c3cc(OC)c(OC)c(OC)c3)cc2)cc(OC)c1OC` was 22.4 µM (active).
As to `Oc1c(C(c2ccc(F)cc2)N2CCN(Cc3ccccc3)CC2)sc2nc(-c3ccco3)nn12` (stereo not given), the Potency result is “inactive”.
For `O=C(CCc1ccccc1F)N1CCN(c2ccccc2)CC1`, the Potency entry was “inactive”.
With `O=C(Nc1ccccc1Cl)/C(Cl)=C(\Cl)S(=O)c1ccccc1` (stereo not given), the Potency is 7.08 µM (active).
On the same count and under the same terms, then `O=C(c1cnccn1)N1CCC2(CCCN(Cc3ccccc3)C2)CC1`, with “inactive”; and `CCCCOc1ccc(C(=O)Nc2cccc(-c3nc4ccccc4o3)c2C)cc1`, with “inactive”; and `Cc1noc(C)c1-c1nc(Nc2ccccc2)c2ccccc2n1`, with “inactive”.
As to `Cc1nnc2n1N=C(c1ccc3c(c1)NC(=O)CO3)CS2`, the Potency result was “inactive”.
For the molecule `C/C=C(\C)C(=O)O[C@H]1CC(C)=C2C(=O)C=C(C)C2[C@@H]2OC(=O)[C@@](C)(OC(=O)C=C(C)C)C21` (stereo not given in full), the Potency result is “inactive”.
In the case of `Cc1ccc(CC(=O)Nc2cccc(C#N)c2)cc1`, the Potency entry was “inactive”.
For the molecule `O=C(c1cc(C(F)(F)F)cc(C(F)(F)F)c1)N1CCC2(CCCN(c3ccccn3)C2)CC1`, the Potency entry is “inactive”.
As for `COC(=O)c1ccc(CN2CCCC(C(=O)Nc3cccc(-n4cnnn4)c3)C2)cc1` (stereo not given), the Potency was 28.2 µM (active).
Still for that read-out and setting: the value for `Fc1ccc2[nH]c3c(N4CCSCC4)ncnc3c2c1` was 3.16 µM (active); that for `CCOC(=O)N1CCN(C(=O)C2CCCN(c3ncnc4c3sc3cccc(F)c34)C2)CC1` (stereo not given) was “inactive”; that for `CCc1cc2c(NC3CCCC3)ncnc2s1` was 25.1 µM (active).
For `O=C(c1ccncc1)N1CCC2(CCCN(C(c3ccccc3)c3ccccc3)C2)CC1`, the Potency result is “inactive”.
Same read-out and setting: then `CCCCn1c(=O)c2oc3ccccc3c2n(CC(=O)Nc2ccccc2OC)c1=O`, with “inactive”.
Consider `Cc1cccc(C2CC(=O)Oc3c2c(=O)n(C)c2ccccc32)c1` (stereo not given), for which the Potency entry was “inactive”.
Take `O=C(c1cn(CC2CCCN(Cc3cc4ccccc4s3)C2)nn1)N1CCCC1` (stereo not given): the Potency result is “inactive”.
Take `O=C(Nc1nc(-c2ccc3c(c2)OCO3)cs1)c1ccncc1`: the Potency was 15.8 µM (active).
Turning to `COc1ccccc1CNC(=O)c1ccc(Cl)c(S(=O)(=O)N2CCCC2)c1`, the Potency result is “inactive”.
`O=c1cnc2cnc(Nc3ccccc3)nc2n1Cc1ccc(F)cc1`: the Potency result was “inactive”.
Consider `COc1ccc(NC(=O)C(=O)NCc2ccco2)cc1`, for which the Potency entry was “inactive”.
For the molecule `COc1ccccc1Cc1nc2ccccc2nc1SCC(=O)N1CCCc2ccccc21`, the Potency result is “inactive”.

These data come from PubChem BioAssay AID1159524 (National Center for Advancing Translational Sciences (NCATS), 2015).
